Compounds without any hit were thinned out: in the full panel of roughly 79,000, 15% have a hit. A number with no mark means an inactive call. Calls of active or inactive are those of the source. Rule as the data show it: active = growth inhibition above about 70%; inactive = the rest.

This is an account of results in PubChem BioAssay (NCI).

The nature of assay [1]: NCI Yeast Anticancer Drug Screen. Data for the rad50 strain (AID 155).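 Also: 0% = growth of vehicle-only cultures of the same strain.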 To be noted: S. cerevisiae rad50 strain growth inhibition, hits give high values. A digest of the protocol:
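Yeast carrying a defined DNA repair defect were exposed to test compounds, and growth was compared with vehicle-treated controls to give percent inhibition.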

Assay [2] can be described thus: NCI Yeast Anticancer Drug Screen. Data for the mec2-1 strain (AID 157). The note with it: S. cerevisiae mec2-1 strain, hits give high values. An outline of the steps: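 Test agents were screened against the mec2-1 yeast strain, with defined DNA repair or cell cycle alteration. Growth was scored as inhibition against vehicle-only controls.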
A short description of assay [3]: NCI Yeast Anticancer Drug Screen. Data for the sgs1 mgt1 strain (AID 161).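 Also: 0% = growth of cultures given vehicle only.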 The note with it: S. cerevisiae sgs1 mgt1 strain, hits give high values. A digest of the protocol:
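Read-out: growth inhibition vs vehicle controls. Cells: mutant yeast strain deficient in DNA damage repair.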

The nature of assay [4]: NCI Yeast Anticancer Drug Screen. Data for the cln2 rad14 strain (AID 165).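 Also: 0% = growth equal to vehicle treated cultures.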 To be noted: S. cerevisiae cln2 rad14 strain, hits give high values. A digest of the protocol: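 Growth of compound-exposed yeast (cln2 rad14 genotype) measured and expressed as inhibition relative to vehicle.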
A short description of assay [5]: NCI Yeast Anticancer Drug Screen. Data for the bub3 strain (AID 167). The note with it: S. cerevisiae bub3 mutant strain, hits give high values. A digest of the protocol: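 Compounds were applied to a genetically altered yeast strain carrying a cell-cycle control defect. Growth inhibition was scored against vehicle-treated controls.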
Assay [6] in a line: NCI Yeast Anticancer Drug Screen. Data for the mlh1 rad18 strain (AID 175). The note with it: S. cerevisiae mlh1 rad18 strain growth inhibition, hits give high values. An outline of the steps:
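In this whole-cell yeast screen, a strain with altered DNA damage repair is challenged with compound, and its growth is measured against matched vehicle-treated controls.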

The mark [7] stands for this setting: at 5.0 µM (retest, dose inferred, filed as 0.5).
Setting [8] is: at 50.0 µM (retest, dose inferred, filed as 5.0).

As for `CSC(=S)/C(=C/Nc1ncccn1)c1ccccc1`, the growth inhibition in assay [1] (setting [7]) is 5%; in assay [1] (setting [8]), 97% (active); in assay [1] (at 50.0 µM), 94.8% (active); in assay [2] (setting [7]), 3%; in assay [2] (setting [8]), 99% (active); in assay [2] (at 50.0 µM), 93.5% (active). The growth inhibition in assay [3] (setting [7]) is -3%; in assay [3] (setting [8]), 94% (active); in assay [3] (at 50.0 µM) it was 79% (active); in assay [4] (setting [7]) it was 1%; in assay [4] (setting [8]), 62%; in assay [4] (at 50.0 µM) it was 95% (active). Besides, the growth inhibition is -3% in assay [5] (setting [7]); 94% (active) in assay [5] (setting [8]); 91.8% (active) in assay [5] (at 50.0 µM); 7% in assay [6] (setting [7]); 97% (active) in assay [6] (setting [8]); 94.5% (active) in assay [6] (at 50.0 µM).
Consider `Cc1cc(N(CCOS(C)(=O)=O)CCOS(C)(=O)=O)ccc1C=Nc1ccc(-c2csc(-c3ccc(Br)cc3)n2)cc1`, for which the growth inhibition was 49% in assay [1] (setting [7]); 91% (active) in assay [1] (setting [8]); 95.5% (active) in assay [1] (at 50.0 µM); 47% in assay [2] (setting [7]); 95% (active) in assay [2] (setting [8]); 94.2% (active) in assay [2] (at 50.0 µM). The growth inhibition in assay [3] (setting [7]) was 48%; in assay [3] (setting [8]), 95% (active); in assay [3] (at 50.0 µM) it was 81.9% (active); in assay [4] (setting [7]) it was 37%; in assay [4] (setting [8]), 88% (active); in assay [4] (at 50.0 µM) it was 89.5% (active). The growth inhibition was 11% in assay [5] (setting [7]); 85% (active) in assay [5] (setting [8]); 76.9% (active) in assay [5] (at 50.0 µM); 88% (active) in assay [6] (setting [7]); 96% (active) in assay [6] (setting [8]); 96.7% (active) in assay [6] (at 50.0 µM).
Take `O=[N+]([O-])c1ccc(NC(=S)N/N=C(\c2ccccc2)c2ccccn2)cc1`: the growth inhibition is 8% in assay [1] (setting [7]); 73% (active) in assay [1] (setting [8]); 63.1% in assay [1] (at 50.0 µM); -32% in assay [2] (setting [7]); 79% (active) in assay [2] (setting [8]); 66.2% in assay [2] (at 50.0 µM). For the same molecule, the growth inhibition in assay [3] (setting [7]) was -19%; in assay [3] (setting [8]), 87% (active); in assay [3] (at 50.0 µM), 79.5% (active); in assay [4] (setting [7]), 19%; in assay [4] (setting [8]), 75% (active); in assay [4] (at 50.0 µM) it was 72.1% (active). Besides, the results for the growth inhibition in assay [6] (setting [7]), in assay [6] (setting [8]) and in assay [6] (at 50.0 µM) were 11%, 89% (active) and 79.8% (active), respectively.
In the case of `COc1ccc2c(c1)CCCN2S(=O)(=O)c1ccc(N)cc1`, the growth inhibition was -1% in assay [1] (setting [7]); 18% in assay [1] (setting [8]); 45.5% in assay [1] (at 50.0 µM); -3% in assay [2] (setting [7]); 5% in assay [2] (setting [8]); 27.1% in assay [2] (at 50.0 µM). Moreover, the growth inhibition in assay [3] (setting [7]) is -2%; in assay [3] (setting [8]), 16%; in assay [3] (at 50.0 µM), 36.8%; in assay [4] (setting [7]) it was 0%; in assay [4] (setting [8]), 13%; in assay [4] (at 50.0 µM) it was -6.65%. In addition, the growth inhibition was -2% in assay [6] (setting [7]), 12% in assay [6] (setting [8]) and 47% in assay [6] (at 50.0 µM).
With `CN(C)C(=O)/C=C/c1c[nH]c(=O)[nH]c1=O`, the growth inhibition in assay [1] (setting [7]) is -146%; in assay [1] (setting [8]), -149%; in assay [1] (at 50.0 µM) it was -5.65%; in assay [2] (setting [7]), -47%; in assay [2] (setting [8]), -49%; in assay [2] (at 50.0 µM), -2.3%. The growth inhibition in assay [3] (setting [7]) was -63%; in assay [3] (setting [8]) it was -68%; in assay [3] (at 50.0 µM), 1.05%; in assay [4] (setting [7]), -58%; in assay [4] (setting [8]), -64%; in assay [4] (at 50.0 µM), 19.1%. Further, the growth inhibition in assay [5] (setting [7]) is -73%; in assay [5] (setting [8]), -78%; in assay [5] (at 50.0 µM) it was -3.35%; in assay [6] (setting [7]) it was -149%; in assay [6] (setting [8]) it was -119%; in assay [6] (at 50.0 µM) it was 2.75%.
Regarding `COc1ccc(C2=NN(c3ccccc3)C[N+](c3ccc(OC)cc3)=N2)cc1`, the growth inhibition in assay [1] (setting [7]) is 22%; in assay [1] (setting [8]), 72% (active); in assay [1] (at 50.0 µM) it was 96.5% (active); in assay [2] (setting [7]) it was -7%; in assay [2] (setting [8]) it was 51%; in assay [2] (at 50.0 µM) it was 97.5% (active). For the same molecule, the growth inhibition in assay [3] (setting [7]) was 9%; in assay [3] (setting [8]) it was 48%; in assay [3] (at 50.0 µM) it was 97.7% (active); in assay [4] (setting [7]), 10%; in assay [4] (setting [8]) it was 96% (active); in assay [4] (at 50.0 µM) it was 96.4% (active). Further, the values for the growth inhibition in assay [6] (setting [7]), in assay [6] (setting [8]) and in assay [6] (at 50.0 µM) were 6%, 84% (active) and 96.8% (active), respectively.
